Data from PubChem BioAssay (NCI).
This is part of a sample that, as a whole, favours compounds with a hit. Of some 83,000 tested, about 20% had one in any assay.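 In brief: 96-well plates, 48 h treatment, single concentration, percent growth endpoint.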 The source made the active and inactive calls. How the source made its calls: active means growth percent below 10; inactive means the rest.

Key:
Assay in all cases: NCI-60 one-dose screen, 48 h (100 = growth as untreated, 0 = no growth, -100 = all killed)
Conditions in all cases: 10 µM unless noted
[1] = tested on: HCT-15 colon
[2] = tested on: HT29 colon
[3] = tested on: SNB-75 CNS
[4] = tested on: SNB-19 CNS
[5] = tested on: U251 CNS
[6] = tested on: PC-3 prostate
[7] = tested on: SK-MEL-5 melanoma
[8] = tested on: UACC-62 melanoma
[9] = tested on: LOX IMVI melanoma
[10] = tested on: SK-MEL-28 melanoma

Measured: growth

COC(=O)CC(=O)C(=O)OC
inactive: [1] 103% | [2] 106% | [3] 92.2% | [4] 107% | [5] 102% | [6] 99.8% | [7] 101% | [8] 108% | [9] 55.1% | [10] 111%

NC(N)=N/N=C/c1cccc(Br)c1
inactive: [1] 105% | [2] 103% | [3] 92.3% | [4] 101% | [5] 110% | [6] 90.1% | [7] 84.7% | [8] 107% | [9] 89.6% | [10] 112%

COc1cc(CCNc2cnc3cc(N)cc(N)c3n2)cc(OC)c1
inactive: [1] 104% | [2] 100% | [3] 98.8% | [4] 111% | [5] 104% | [6] 118% | [7] 103% | [8] 109% | [9] 108% | [10] 61%

CCc1ccc(C(=Nc2ccc(N(C)C(=O)CN3CCN(C)CC3)cc2)c2c(O)[nH]c3ccc(C(=O)OC)cc23)cc1
active: [1] -73.2% | [2] -66.3% | [3] -97.3% | [4] -84.9% | [5] -75.1% | [6] -60.9% | [7] -98.1% | [8] -57.5% | [9] -93.9% | [10] -87.3%

CC(=O)OC1/C=C\CC/C=C\C1 (stereo not given)
inactive: [1] 98% | [2] 109% | [3] 82.6% | [4] 100% | [5] 96.6% | [6] 96.4% | [7] 98.8% | [8] 101% | [9] 106% | [10] 111%

Cc1ccc2c(O)c(O)cc(NC(C)CCCN)c2n1 (stereo not given)
inactive: [1] 116% | [2] 47.7% | [3] 108% | [4] 87.7% | [5] 25.7% | [6] 89.2% | [7] 95.7% | [8] 113% | [9] 31.2% | [10] 131%

CC([C@H]1CC=C2C3CCC4=C[C@@H](N(C)C)CC[C@]4(C)C3CC[C@@]21C)N(C)C (stereo not given in full)
active: [1] -20.7% | [2] -18.3% | [8] -58.3% | [9] -46.5% | [10] -33.6%
inactive: [3] 32.4% | [4] 79.7% | [5] 31.5% | [6] 42.3% | [7] 23.6%

Cn1c2ccccc2c2ccccc21
inactive: [1] 107% | [2] 104% | [3] 85.5% | [4] 98.3% | [5] 96.5% | [6] 105% | [7] 105% | [8] 101% | [9] 95.8% | [10] 102%

O=C1C=C(OCC=C(C(F)(F)F)C(F)(F)F)c2ccccc2C1=O
active: [2] 6.37% | [6] -19% | [9] -62.4% | [10] -17.5%
inactive: [1] 11% | [3] 66.6% | [4] 61% | [5] 39.7% | [7] 33.5% | [8] 63.7%

Cc1ccc(S(=O)(=O)NC(CCC(=O)Nc2ccccc2)C(=O)Nc2ccccc2)cc1 (stereo not given)
active: [1] 0.514% | [2] -14.5% | [3] -24.9% | [4] -3.81% | [5] -43.8% | [6] -10.4% | [7] -65.5% | [8] -45.6% | [9] -21.6% | [10] -33.2%

CC(=O)Nc1ccc(CC#N)cc1Br
inactive: [1] 105% | [2] 104% | [3] 91% | [4] 103% | [5] 104% | [6] 95.6% | [7] 97.8% | [8] 99.6% | [9] 106% | [10] 114%

CCCCCCCCCCCCCCCCCC1=NCCN1CS(=O)(=O)O
active: [2] 2.18% | [9] -2.88%
inactive: [1] 41% | [3] 60.9% | [4] 80.4% | [5] 64.5% | [6] 39% | [7] 87.3% | [8] 88.9% | [10] 103%

Cc1ccnc2c(NC(C)CCCN)cc(O)c(O)c12 (stereo not given)
inactive: [1] 121% | [2] 60% | [3] 105% | [4] 102% | [5] 83.1% | [6] 91.6% | [7] 95.9% | [8] 105% | [9] 60.7% | [10] 115%

COC(=O)C1CC(=O)N(C(=O)Nc2ccc(Cl)cc2Cl)C1 (stereo not given)
inactive: [1] 99% | [2] 101% | [3] 98.7% | [4] 102% | [5] 97.3% | [6] 95.2% | [7] 108% | [8] 97.2% | [9] 96.8% | [10] 112%

CC(C)(C)c1cc(C[P+](c2ccc(Cl)cc2)(c2ccc(Cl)cc2)c2ccc(Cl)cc2)cc(C(C)(C)C)c1O
inactive: [1] 99.1% | [2] 56.9% | [3] 87.2% | [4] 98% | [5] 85.4% | [6] 70% | [7] 85.8% | [8] 81.6% | [9] 92.6% | [10] 88%

CC(=O)Nc1nc(C)c(C(=O)NN)s1
inactive: [1] 107% | [2] 106% | [3] 88.8% | [4] 94.4% | [5] 92.1% | [6] 84.4% | [7] 102% | [8] 91.9% | [9] 96.1% | [10] 100%

CC(C)OC(=O)[C@H](C)N[P@@](=O)(OC[C@@]1(C)O[C@@H](n2cc(F)c(N)nc2=O)C[C@@H]1O[P@](=O)(N[C@@H](C)C(=O)OC(C)C)Oc1ccccc1)Oc1ccccc1
inactive: [1] 106% | [2] 86% | [3] 78.3% | [4] 73.8% | [5] 93.2% | [6] 71.4% | [7] 90.6% | [8] 99.3% | [9] 80.8% | [10] 93.5%

CC1(C)CC(=O)C2=C(C1)Oc1nc(N)c(C#N)c(N)c1C2c1ccc(F)cc1 (stereo not given)
inactive: [1] 123% | [2] 99.6% | [3] 101% | [4] 113% | [5] 107% | [6] 113% | [7] 91.6% | [8] 85.6% | [9] 96.6% | [10] 110%

COC(=O)c1cc(Nc2ccc(O)c3c2C(=O)c2c([N+](=O)[O-])ccc(O)c2C3=O)cc(C(=O)OC)c1
inactive: [1] 16.3% | [2] 36.5% | [3] 59.1% | [4] 76.9% | [5] 74.8% | [6] 70.9% | [8] 48.8% | [9] 59.5% | [10] 30.8%
active: [7] -49%

NNC(=S)N1N=C(c2cc3ccccc3o2)CC1c1c[nH]c2ccccc12 (stereo not given)
inactive: [1] 30.4% | [2] 34.1% | [3] 88.4% | [4] 35.5% | [5] 36% | [6] 29.2% | [7] 42.1% | [8] 15.4% | [9] 26% | [10] 40.2%

COc1ccc2c(c1)/C(=C1/S/C(=N/c3nnc(C)s3)NC1=O)C(=O)N2Cc1ccc(Br)cc1
inactive: [1] 27.5% | [2] 35.4% | [3] 45.7% | [4] 24.7% | [5] 14.3% | [6] 21.9% | [7] 36.3% | [8] 32.9% | [9] 32.1% | [10] 32.6%

CCc1c(C)c2ccc(OCC(=O)N=Nc3c(O)[nH]c4ccccc34)c(C)c2oc1=O
inactive: [3] 30.7% | [4] 19.2% | [7] 34.2% | [8] 22.8% | [10] 64.8%
active: [1] -15% | [2] -38.6% | [5] -70.8% | [6] -9.58% | [9] -37.8%

C/C(=N\Nc1ccc(Cl)cn1)c1ccc2ccccc2n1
inactive: [1] 13.4% | [2] 16.3% | [3] 32.5% | [4] 24.7% | [6] 17.7% | [10] 17.5%
active: [5] 6.99% | [7] -45% | [8] -7.97% | [9] 2.73%

COc1ccc(/C(=C(\c2ccccc2)[N+](=O)[O-])c2ccc(OCCN3CCCC3)cc2)cc1
inactive: [3] 76% | [4] 87.8% | [5] 74.1% | [6] 69.4% | [8] 38.4%
active: [1] 6.54% | [2] 9.77% | [7] -78.2% | [9] -20.1% | [10] -10.3%

COc1ccc(Cn2cc3c(c2)-c2oncc2CC3)cc1OC
inactive: [1] 16.3% | [4] 42% | [5] 18.9% | [6] 25.5% | [8] 40.6% | [9] 37.3% | [10] 50.3%
active: [2] 7.91% | [3] 0.447% | [7] 9.72%

CC(=O)O.[In]
inactive: [1] 109% | [2] 105% | [3] 90.6% | [4] 109% | [5] 98.8% | [6] 99.7% | [7] 95.2% | [8] 102% | [9] 35.3% | [10] 112%

Oc1ccc([S+](c2ccc(O)cc2)c2ccc(O)cc2)cc1
inactive: [1] 97.4% | [2] 108% | [3] 92.5% | [4] 99.7% | [5] 103% | [6] 97.9% | [7] 100% | [8] 101% | [9] 107% | [10] 105%
